Laboratory results from PubChem BioAssay AID624330 (Southern Research Specialized Biocontainment Screening …, 2012).
The campaign covered roughly 340,000 compounds. About 2,100 (0.62%) were called active.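 Rule for the calls: active = first-screen hits whose inhibition reached a set limit at any dose in the follow-up dose series; inconclusive = inhibition above the set first-screen limit but never retested; inactive = the rest.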 A selection follows. Results with a measured potency or affinity are listed apart.

Target: Rac GTPase-activating protein 1 (Homo sapiens) (UniProt Q9H0H5)
Test: MgcRacGAP GTPase-activating activity inhibitors, confirmation, biochemical, ADP Hunter fluorescence, primary and confirmatory (AID 624330);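 note: fluorescence reports GDP produced by GAP-driven GTP hydrolysis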
Conditions: MgcRacGAP-stimulated Rac1 GTP hydrolysis, at 30 µM, stronger effect = higher value, GST-tagged Rac1 F28L mutant substrate

Chain of Rac GTPase-activating protein 1 (Homo sapiens) (Q9H0H5 whole entry, looked up): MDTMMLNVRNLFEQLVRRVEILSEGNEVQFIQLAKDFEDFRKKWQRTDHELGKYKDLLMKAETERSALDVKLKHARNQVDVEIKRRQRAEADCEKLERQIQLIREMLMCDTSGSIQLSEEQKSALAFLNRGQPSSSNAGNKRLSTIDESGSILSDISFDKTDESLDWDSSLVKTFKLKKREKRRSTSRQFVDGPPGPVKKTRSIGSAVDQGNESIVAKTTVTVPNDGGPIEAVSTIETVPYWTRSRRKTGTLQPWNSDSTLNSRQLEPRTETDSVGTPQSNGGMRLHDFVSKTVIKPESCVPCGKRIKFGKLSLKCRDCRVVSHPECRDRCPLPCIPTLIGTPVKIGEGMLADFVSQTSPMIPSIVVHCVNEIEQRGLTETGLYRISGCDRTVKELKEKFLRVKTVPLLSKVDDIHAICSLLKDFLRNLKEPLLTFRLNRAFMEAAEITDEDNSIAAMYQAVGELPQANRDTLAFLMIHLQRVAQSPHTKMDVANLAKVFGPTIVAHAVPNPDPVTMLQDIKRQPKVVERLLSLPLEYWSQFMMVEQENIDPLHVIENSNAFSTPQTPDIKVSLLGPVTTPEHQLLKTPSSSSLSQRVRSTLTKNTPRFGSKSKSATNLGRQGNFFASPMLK

inhibition, inactive:
Cc1cc(Cl)cc2sc(NC(=O)c3ccco3)nc12 5.28%
Cc1cc(Cl)cc2sc(NC(=O)C3CC3)nc12 5.72%
CCS(=O)(=O)CCSc1nc2ccccc2o1 -5.63%
C/C(O)=C\c1nc2ccccc2oc1=O 18.1%
CCCCCN1C(C)=CC(=C(C#N)C#N)C=C1C 9.16%
Cc1cccc2sc(N(CCN(C)C)C(=O)c3ccc4ccccc4c3)nc12 5.08%
O=c1[nH]cc(S(=O)(=O)N2CCN(c3ccc(F)cc3)CC2)c(=O)[nH]1 2.66%
Cc1cc(C(=O)Nc2nccs2)c2cc(F)ccc2n1 4.04%
O=C(Nc1cccc(S(=O)(=O)N2CCCCC2)c1)c1ccco1 -7.5%
Cc1ccc(S(=O)(=O)N2CCCCC2)cc1NC(=O)c1ccco1 15.5%
O=C(COC(=O)c1ccco1)Nc1cccc(S(=O)(=O)N2CCCCC2)c1 0.12%
Cc1ccc(S(=O)(=O)N2CCOCC2)cc1NC(=O)CNCc1ccccc1Cl 8.04%
Cc1ccc(S(=O)(=O)N2CCOCC2)cc1C(=O)NCc1cccnc1 5.2%
O=C(CNCc1ccco1)Nc1cc(S(=O)(=O)N2CCOCC2)ccc1N1CCCC1 24.8%
COc1ccc(CNC(N)=O)cc1OC 5.81%
CN(C)S(=O)(=O)c1ccc(NC(=O)CN2C(=O)NC3(CCCC3)C2=O)cc1 4.79%
CCCN(C(=O)c1c(CC)noc1C)c1c(N)n(Cc2ccccc2)c(=O)[nH]c1=O 7.17%
CC1(NC(=O)N2CCCCC2)CCS(=O)(=O)C1 (stereo not given) 6.45%
O=C1CC(c2ccc(F)cc2)CC(O)=C1C=NCCN1CCNCC1 (stereo not given) 10.7%
COc1ccc(-c2csc3ncnc(N4CCN(c5ccccc5OC)CC4)c23)cc1 8.39%
O=C(OCC(=O)N1CCN(C(=O)c2ccco2)CC1)c1ccc(Cl)nc1 2.2%
COCCNC(=O)c1ccc(N2CC3CC(C2)c2cccc(=O)n2C3)c(NC(=O)c2cc(OC)cc(OC)c2)c1 (stereo not given) 10.3%
COc1ccc(CNC(=O)C2CCC(=O)N(CC3CCCCC3)C2)cc1 (stereo not given) 8.55%
O=C(NN1C(=O)c2ccccc2NC1c1ccc([N+](=O)[O-])o1)c1ccc(Br)cc1 (stereo not given) 5.26%
O=C(Cn1c(NCCO)nc2ccccc21)NCCc1ccccc1 0.41%
Nc1nnc(SCC(=O)N2CCN(c3ccccc3)CC2)s1 2.87%
Cc1nc(Cc2ccccc2)sc1CC#N -3.31%
CC(C)CC(NC(=O)C(Cc1ccc(OCc2ccccc2)cc1)NC(=O)OC(C)(C)C)C(N)=O (stereo not given) 10.6%
Cc1csc(NC(=O)CSc2nc(C)cs2)n1 3.74%
COc1ccc(CC(=O)Nc2nc(C)cs2)cc1 12%
COc1ccc(-n2nnnc2SCC(=O)N2CCN(C(=O)c3ccco3)CC2)cc1OC 7.68%
CCCCNC(=O)CSc1nc2ccccc2n1S(=O)(=O)c1ccc(Br)cc1 2.01%
Cc1ccc(-c2n[nH]c(=S)n2/N=C/c2sccc2C)cc1 5.68%
Nc1nnnn1/N=C/c1cccc(O)c1 5.38%
O=[N+]([O-])c1ccccc1/C=N/n1c(-c2ccccc2)n[nH]c1=S 16.3%
Cc1ccsc1/C=N/n1c(-c2cc(-c3ccccc3)n[nH]2)n[nH]c1=S 11.8%
Cc1cc(C)n(/N=C/c2cccc(O)c2)c(=O)c1C(N)=O 10.6%
O=[N+]([O-])c1ccccc1/C=N/n1c(C(F)(F)F)n[nH]c1=S 16.4%
S=c1[nH]nc(-c2cc(-c3ccccc3)n[nH]2)n1/N=C/c1cccs1 16.3%
Cc1n[nH]c(=O)n(N=Cc2cccs2)c1=O 7.77%
C#CCOCCOCCOCCNc1nc(N2CCN(C(=O)[C@H](CCCCN)n3cc(CN)nn3)CC2)nc(N2CCN(C(=O)[C@H](CCCN=C(N)N)n3cc(C(N)[C@H](C)CC)nn3)CC2)n1 (stereo not given in full) 7.55%
C/C(=N/OC(=O)c1ccccc1Br)c1ccc(C)cc1 6.4%
O=C(CN1CCCCCC1)Nc1cc([N+](=O)[O-])ccc1Cl 5.34%
Cc1cnc(NC(=O)c2cccc(S(=O)(=O)N3CCOCC3)c2)s1 1.86%
O=C(CCCOc1ccc(Cl)cc1Cl)N/N=C/c1ccc(Cl)cc1 10.9%
O=C1CC2(CCN(C(=O)c3ccccc3[N+](=O)[O-])CC2)Oc2ccccc21 -0.23%
CCOC(=O)c1ccc(N2C(=O)[C@@H](c3ccccc3)[C@H]2c2ccccc2)cc1 -2.09%
S=c1[nH]nc(-c2ccccn2)n1/N=C/c1ccc(Br)s1 18.4%
S=c1[nH]nc(-c2cc(-c3ccccc3)n[nH]2)n1/N=C/c1ccc(Br)s1 20.5%
CCCOc1cccc(/C=N/NC(=O)c2csc(C)c2C)c1 4.91%
CCOC(=O)N1CCN(CCc2ccccc2)CC1 7.1%
CC(C)[C@H](NC(=O)c1ccc(Cl)cc1)C(=O)Nc1cccc(S(=O)(=O)N2CCOCC2)c1 12.2%
O=C1ON=C(c2ccccc2)/C1=C/c1ccccc1 5.86%
CCOc1cc(/C=C2/C(=O)ON=C2C)cc(Br)c1O 29.1%
COc1ccc(/C=C2\C(=O)ON=C2c2ccccc2)cc1OC 16.1%
COc1ccc(/C=C2/C(=O)ON=C2c2ccccc2)cc1OC 15.4%
CCOc1cc(/C=C2\C(=O)ON=C2c2ccccc2)ccc1OC 24.3%
O=C1ON=C(c2ccccc2)/C1=C/c1ccc(O)cc1 27.7%
CN(C)c1cccc(NC(=O)CCc2ccccc2)c1 2.65%
C[C@H](CO)N1C[C@H](C)[C@H](CN(C)C(=O)CCC(F)(F)F)OCc2cnnn2CCCC1=O 6.43%
C=CCSc1nnc(-c2ccncc2)n1-c1ccc(OCC)cc1 6.74%
CC1CCN(S(=O)(=O)c2ccc(C(=O)NCc3cccnc3)cc2)CC1 -0.6%
C/C(CC(=O)Nc1cccc2c1CCCC2)=N\NC(=O)c1ccccc1N 5.83%
CC(C)(C)CC(=O)Nc1nnc(SCC(=O)NC2CCCC2)s1 4.93%
CC(C)OC(=O)c1c(NC(=O)c2cnn3c2NC(c2ccccc2)CC3C(F)(F)F)sc2c1CCCC2 (stereo not given) 10.2%
CCCCCC(=O)Nc1c2c(nc3ccccc13)CCC2 8.1%
Cc1ccccc1C(=O)Nc1c2c(nc3ccccc13)CCCC2 10.8%
O=C(Nc1c2c(nc3ccccc13)CCCC2)c1ccccc1Cl 2.57%
O=C(CCCCCl)Nc1c2c(nc3ccccc13)CCC2 0.44%
CCN1CCN(c2ccc(NC(=O)c3ccc(OC)c(S(=O)(=O)N4CCCC4)c3)cc2)CC1 4.33%
CC(C)N1CCN(Cc2coc3ccccc3c2=O)CC1CCO (stereo not given) 10.3%
O=C(CSc1nc(=O)n2ccccc2n1)NCCc1ccccc1 4.62%
NC(=O)CC(NC(=O)c1cccc(Br)c1)c1ccc(N2CCN(c3ccccn3)CC2)c([N+](=O)[O-])c1 (stereo not given) 5.09%
COc1ccccc1/C=C/C(=O)c1cc(Br)ccc1OC(=O)c1ccco1 8.54%
CC(C)CC(O)(CC(C)C)C(=O)NNc1ccccc1 11.2%
CCOC(=O)c1nc(Nc2ccccc2)c2ccccc2n1 -2.22%
CCOC(=O)c1nc(Nc2ccc(C)cc2)c2ccccc2n1 4.57%
CCN(CC(=O)Nc1ccccc1OC)C(=O)COc1ccc(C#N)cc1 2.59%
COc1ccccc1CN(C)CC(=O)Nc1ccc(Cl)cc1C(F)(F)F 18.9%
COc1ccc(CN(C)CC(=O)Nc2ccccc2C(F)(F)F)c(OC)c1 24.5%
COc1ccc(CCN=C(N)NS(=O)(=O)c2ccc(F)cc2)cc1OC 7.56%
CCC(=O)NC(=S)Nc1ccc(NC(=O)c2cccnc2)cc1 -1.6%
Cc1cc2ccccc2n2c(SCC(=O)NCc3cccs3)nnc12 -2.11%
C[C@H](CO)N1C[C@H](C)[C@@H](CN(C)S(=O)(=O)c2cccc(C#N)c2)OCc2cn(nn2)CCCC1=O 13.9%
NS(=O)(=O)c1ccc(-c2ccc(/C=C3\C(=O)Nc4cc(Cl)ccc43)o2)cc1 6.45%
NS(=O)(=O)c1ccc(-c2ccc(C=C3C(=O)c4ccccc4C3=O)o2)cc1 2.34%
CSc1ccccc1NC(=O)C1CCCN(S(C)(=O)=O)C1 (stereo not given) -1.03%
C=CCNC(=S)Nc1ccc(Cl)cc1 3.44%
C=CCNC(=S)Nc1cccc(NC(=S)NCC=C)c1 6.56%
CCCCn1c(CCNC(=O)c2cccs2)nc2ccccc21 -1.35%
COc1ccc(/C=N/NC(=O)c2ccc(N3CCCC3=O)cc2)cc1 7.42%
COc1cccc(/C=N/NC(=O)c2cccc(N3CCCC3=O)c2)c1 4.11%
COc1cccc(/C=N/NC(=O)c2ccc(N3CCCC3=O)cc2)c1 7.68%
COc1ccc(O)c(/C=N/NC(=O)c2cccc(N3CCCC3=O)c2)c1 3.65%
CCN(CCO)C(=O)CC1C(=O)NCCN1Cc1c(F)cccc1Cl (stereo not given) 9.19%
